Among the data in ChEMBL document CHEMBL1961873, “Compounds: GSK PKIS; Assays: Nanosyn kinase panel” (2012) are inhibition values, retold here.

Values joined by “and” are separate entries in the source; they are usually repeats but may differ in a detail not shown here. Identical values can stand only once.

Ribosomal protein S6 kinase alpha-4 (Homo sapiens), sequence (O75676 whole entry, looked up): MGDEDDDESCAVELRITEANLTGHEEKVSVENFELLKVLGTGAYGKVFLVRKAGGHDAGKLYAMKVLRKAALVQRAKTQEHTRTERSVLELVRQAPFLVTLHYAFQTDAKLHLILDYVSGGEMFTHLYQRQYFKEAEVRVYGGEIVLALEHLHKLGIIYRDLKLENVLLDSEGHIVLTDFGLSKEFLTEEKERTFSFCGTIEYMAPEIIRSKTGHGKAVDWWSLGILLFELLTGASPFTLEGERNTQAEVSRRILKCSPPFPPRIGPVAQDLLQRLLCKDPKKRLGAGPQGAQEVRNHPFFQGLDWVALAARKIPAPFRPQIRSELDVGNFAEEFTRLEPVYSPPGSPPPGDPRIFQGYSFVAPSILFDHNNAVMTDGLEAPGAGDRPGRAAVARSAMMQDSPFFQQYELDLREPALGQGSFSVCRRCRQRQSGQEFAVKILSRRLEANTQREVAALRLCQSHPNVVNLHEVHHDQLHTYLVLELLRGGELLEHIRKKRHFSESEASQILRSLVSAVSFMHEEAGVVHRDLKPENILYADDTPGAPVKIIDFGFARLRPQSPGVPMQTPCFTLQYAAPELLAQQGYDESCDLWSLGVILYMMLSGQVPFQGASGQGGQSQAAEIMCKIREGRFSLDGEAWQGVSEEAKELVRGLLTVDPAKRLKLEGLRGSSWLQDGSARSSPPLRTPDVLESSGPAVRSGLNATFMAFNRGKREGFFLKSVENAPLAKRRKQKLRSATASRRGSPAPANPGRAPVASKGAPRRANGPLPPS

The first assay deals with Ribosomal protein S6 kinase alpha-5 (Homo sapiens) (UniProt O75582). The conditions noted are these: at 1 µM.
Ribosomal protein S6 kinase alpha-5 (Homo sapiens), sequence (O75582 whole entry, looked up): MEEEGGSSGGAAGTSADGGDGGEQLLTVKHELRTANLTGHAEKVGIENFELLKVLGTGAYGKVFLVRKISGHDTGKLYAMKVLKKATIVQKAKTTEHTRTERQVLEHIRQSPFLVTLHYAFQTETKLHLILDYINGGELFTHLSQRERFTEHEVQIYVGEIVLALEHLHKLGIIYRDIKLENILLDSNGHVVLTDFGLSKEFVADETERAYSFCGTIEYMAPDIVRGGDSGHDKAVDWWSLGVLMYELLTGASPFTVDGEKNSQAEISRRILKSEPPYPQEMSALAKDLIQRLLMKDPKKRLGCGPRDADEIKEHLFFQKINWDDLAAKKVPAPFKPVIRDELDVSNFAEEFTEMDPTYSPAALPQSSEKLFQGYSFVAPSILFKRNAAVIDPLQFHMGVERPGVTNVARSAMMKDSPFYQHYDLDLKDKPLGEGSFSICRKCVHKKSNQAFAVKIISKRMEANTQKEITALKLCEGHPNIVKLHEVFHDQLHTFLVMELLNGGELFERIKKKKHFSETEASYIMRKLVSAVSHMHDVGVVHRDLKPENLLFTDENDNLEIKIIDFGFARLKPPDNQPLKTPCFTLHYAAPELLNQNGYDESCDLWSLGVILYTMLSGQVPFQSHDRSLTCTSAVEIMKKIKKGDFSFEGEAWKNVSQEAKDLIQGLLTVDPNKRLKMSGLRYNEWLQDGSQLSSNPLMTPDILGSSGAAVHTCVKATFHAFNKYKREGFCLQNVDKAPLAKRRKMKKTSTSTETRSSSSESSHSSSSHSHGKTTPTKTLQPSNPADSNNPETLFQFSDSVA
With `Nc1nonc1-c1nc2cnccc2n1C1CC1`, the inhibition was 82.3% and 76.5%.
Turning to `NS(=O)(=O)c1cccc(N/C=C2\C(=O)Nc3ccccc32)c1`, the inhibition amounted to 14.8%.
As to `CC1=C(C(=O)Nc2ccc3[nH]ncc3c2)C(c2ccc(F)cc2)N=C(c2ccc(C(F)(F)F)nc2)N1` (configuration not stated), the inhibition amounted to 19.2%.
For `CNC(=O)c1cncc(/C=C/c2ccccc2C)c1`, the inhibition stood at 6.01%.
For the compound `CN1CCC(C(=O)Nc2n[nH]c3nc(-c4ccc(O)cc4)c(Br)cc23)CC1`, the inhibition is 3.91% and 1.49%.
`Cc1cc(O)cc(C)c1/C=C/c1cncc(C(N)=O)c1`: the inhibition was 2.9%.
On the same count and under the same terms, for `CS(=O)(=O)Nc1ccc(-c2cc(-c3ccccc3)cc(C(N)=O)c2N)cc1` the value was 1.83%; for `CS(=O)(=O)CCNCc1ccc(-c2ccc3ncnc(Nc4ccc(OCc5ccccc5)cc4)c3c2)o1`, 0.66%; for `CCOc1ccc2c(-c3ccnc(Nc4cc(OC)cc(C(F)(F)F)c4)n3)cnn2n1`, 2.37%.
On to `Cc1cc(O)cc(C)c1/C=C/c1cncc(C(=O)OC(C)(C)C)c1`, for which the inhibition is 3.7%.
`O=C1Nc2ccccc2/C1=C1\CCc2cc(O)ccc21`: the inhibition stood at 10.1%.
For the compound `CCS(=O)(=O)c1ccc(OC)c(Nc2ncc(-c3cccc(F)c3)o2)c1`, the inhibition worked out at 7.75%.
As to `COc1cccc(Nc2nccc(-c3cnn4ncccc34)n2)c1`, the inhibition turned out to be 4.32%.
As for `Nc1ncnc2occ(-c3ccc(NC(=O)Nc4cc(C(F)(F)F)ccc4F)cc3)c12`, the inhibition is 23.9% and 10.9%.
`O=C(Nc1n[nH]c2nnc(-c3cccnc3)cc12)C1CC1`: the inhibition is -0.64%.
Turning to `O=C(O[C@H]1CN[C@H](C#Cc2cc3ncnc(Nc4ccc5c(cnn5Cc5ccccc5)c4)c3s2)C1)N1CCOCC1`, the inhibition is -2.26%.
As to `COc1cc(N2CCN(C(C)C)CC2)ccc1Nc1nc(Nc2cccc3ncccc23)c2cc[nH]c2n1`, the inhibition was 1.16%.
In the case of `CS(=O)(=O)CCNCc1ccoc1-c1ccc2ncnc(Nc3ccc(OCc4ccccc4)cc3)c2c1`, the inhibition was -2.16%.
Same read-out and setting: the same measure for `CCN1CCC(C(=O)Nc2n[nH]c3nnc(-c4cccc(F)c4F)cc23)CC1`: -2.44%; for `COc1ccc(-c2nn3ncccc3c2-c2ccnc(Nc3ccc(F)c(F)c3)n2)cc1`: 6.45%; for `CCS(=O)(=O)c1ccc(OC)c(Nc2ncc(-c3cccc(C(C)=O)c3)o2)c1`: 4.68%.
As to `c1cnn2ncc(-c3ccnc(NCCCN4CCOCC4)n3)c2c1`, the inhibition was found to be 6.41%.
`CN(C)CCNC(=O)Nc1ccc(N(C)c2ccnc(Nc3ccc(CS(C)(=O)=O)cc3)n2)cc1`: the inhibition amounted to 3.31%.
Still for that read-out and setting: the same measure for `CCn1c(-c2nonc2N)nc2cncc(C(=O)NCCNC)c21`: 76.8%.
For the compound `COc1cc(N2CCN(C(C)C)CC2)ccc1Nc1nc(Nc2cccc(F)c2C(=O)O)c2cc[nH]c2n1`, the inhibition was found to be 3.87%.
Still for that read-out and setting: the same measure for `COC(=O)Nc1nc2cc(Oc3ccc(NC(=O)Nc4ccccc4)cc3)ccc2[nH]1`: 2.36%; for `NC(=O)c1ccc2c(-c3ccnc(NCCCO)n3)c(-c3ccc(F)cc3)nn2c1`: 8.01%.
As to `CS(=O)(=O)Nc1ccc(-c2ccc3c(NC(=O)C4CC4)n[nH]c3c2)cc1`, the inhibition came out at 5.67%.
For the compound `COC(=O)Nc1nc2ccc(Oc3ccc(NC(=O)Nc4cc(C(F)(F)F)ccc4F)cc3)cc2s1`, the inhibition is 0.93%.
As for `COc1ccccc1-c1cc(/C=C2\C(=O)Nc3ncc(Br)cc32)cc(Br)c1O`, the inhibition stood at 1.75%.
As to `Cc1nnc(-c2cccc(-c3ccc(C(=O)NCC4CC4)cc3)c2)o1`, the inhibition came to 3.95%.

A further assay addresses Ribosomal protein S6 kinase alpha-4 (Homo sapiens) (UniProt O75676). The conditions noted are these: at 0.1 µM.
With `Nc1nonc1-c1nc2cnccc2n1C1CC1`, the inhibition is 44.6% and 48.9%.
With `NS(=O)(=O)c1cccc(N/C=C2\C(=O)Nc3ccccc32)c1`, the inhibition is 2.95%.
On to `CC1=C(C(=O)Nc2ccc3[nH]ncc3c2)C(c2ccc(F)cc2)N=C(c2ccc(C(F)(F)F)nc2)N1` (configuration not stated), for which the inhibition turned out to be 2.12%.
For `CNC(=O)c1cncc(/C=C/c2ccccc2C)c1`, the inhibition was determined as 2.58%.
With `CN1CCC(C(=O)Nc2n[nH]c3nc(-c4ccc(O)cc4)c(Br)cc23)CC1`, the inhibition was 2.85% and 1.78%.
`Cc1cc(O)cc(C)c1/C=C/c1cncc(C(N)=O)c1`: the inhibition came out at 1.67%.
Take `CS(=O)(=O)Nc1ccc(-c2cc(-c3ccccc3)cc(C(N)=O)c2N)cc1`: the inhibition is -0.81%.
With `CS(=O)(=O)CCNCc1ccc(-c2ccc3ncnc(Nc4ccc(OCc5ccccc5)cc4)c3c2)o1`, the inhibition is 3.06%.
Take `CCOc1ccc2c(-c3ccnc(Nc4cc(OC)cc(C(F)(F)F)c4)n3)cnn2n1`: the inhibition worked out at 1.07%.
Same read-out and setting: the same measure for `Cc1cc(O)cc(C)c1/C=C/c1cncc(C(=O)OC(C)(C)C)c1`: 1.86%; for `O=C1Nc2ccccc2/C1=C1\CCc2cc(O)ccc21`: 16.3%.
On to `CCS(=O)(=O)c1ccc(OC)c(Nc2ncc(-c3cccc(F)c3)o2)c1`, for which the inhibition amounted to 4.36%.
As for `COc1cccc(Nc2nccc(-c3cnn4ncccc34)n2)c1`, the inhibition was 1.62%.
Turning to `Nc1ncnc2occ(-c3ccc(NC(=O)Nc4cc(C(F)(F)F)ccc4F)cc3)c12`, the inhibition was 3.23% and -1.15%.
As for `O=C(Nc1n[nH]c2nnc(-c3cccnc3)cc12)C1CC1`, the inhibition is -0.31%.
In the case of `O=C(O[C@H]1CN[C@H](C#Cc2cc3ncnc(Nc4ccc5c(cnn5Cc5ccccc5)c4)c3s2)C1)N1CCOCC1`, the inhibition turned out to be 0.14%.
On to `COc1cc(N2CCN(C(C)C)CC2)ccc1Nc1nc(Nc2cccc3ncccc23)c2cc[nH]c2n1`, for which the inhibition was 1.01%.
Regarding `CS(=O)(=O)CCNCc1ccoc1-c1ccc2ncnc(Nc3ccc(OCc4ccccc4)cc3)c2c1`, the inhibition stood at 0.88%.
As to `CCN1CCC(C(=O)Nc2n[nH]c3nnc(-c4cccc(F)c4F)cc23)CC1`, the inhibition came to 0.41%.
Regarding `COc1ccc(-c2nn3ncccc3c2-c2ccnc(Nc3ccc(F)c(F)c3)n2)cc1`, the inhibition stood at 3.37%.
On to `CCS(=O)(=O)c1ccc(OC)c(Nc2ncc(-c3cccc(C(C)=O)c3)o2)c1`, for which the inhibition came to 0.6%.
With `c1cnn2ncc(-c3ccnc(NCCCN4CCOCC4)n3)c2c1`, the inhibition was 5.88%.
On the same count and under the same terms, for `CN(C)CCNC(=O)Nc1ccc(N(C)c2ccnc(Nc3ccc(CS(C)(=O)=O)cc3)n2)cc1` the value was 3.22%.
For the compound `CCn1c(-c2nonc2N)nc2cncc(C(=O)NCCNC)c21`, the inhibition was 35.5%.
With `COc1cc(N2CCN(C(C)C)CC2)ccc1Nc1nc(Nc2cccc(F)c2C(=O)O)c2cc[nH]c2n1`, the inhibition was determined as 0.48%.
`COC(=O)Nc1nc2cc(Oc3ccc(NC(=O)Nc4ccccc4)cc3)ccc2[nH]1`: the inhibition was found to be 2.62%.
Take `NC(=O)c1ccc2c(-c3ccnc(NCCCO)n3)c(-c3ccc(F)cc3)nn2c1`: the inhibition is 1.44%.
Still for that read-out and setting: the same measure for `CS(=O)(=O)Nc1ccc(-c2ccc3c(NC(=O)C4CC4)n[nH]c3c2)cc1`: -1%; for `COC(=O)Nc1nc2ccc(Oc3ccc(NC(=O)Nc4cc(C(F)(F)F)ccc4F)cc3)cc2s1`: 1.67%.
For the compound `COc1ccccc1-c1cc(/C=C2\C(=O)Nc3ncc(Br)cc32)cc(Br)c1O`, the inhibition is 1.76%.
On to `Cc1nnc(-c2cccc(-c3ccc(C(=O)NCC4CC4)cc3)c2)o1`, for which the inhibition was determined as 3.13%.
